We go through 59 molecules from PubChem BioAssay AID1962 (The Scripps Research Institute Molecular Screening Center, 2009).

In all, about 300,000 compounds went through this assay and about 2,500 (0.83%) were called active. Many of the other results were omitted from the sample, so actives are more common in it than they were. A number with no mark means an inactive call.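 Rule for the calls: active = inhibition above the mean of all tested compounds plus 3 SD, set per screening campaign (cut at about 24% in these data); inactive = the rest.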

For the assay, the system named is tRNA 2'-phosphotransferase TPT1 (Candida albicans SC5314). The assay is described as follows: Candida albicans TPT1 enzyme inhibitors, primary screen, biochemical, fluorescence polarization (AID 1962).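 Note: plate controls were DMSO alone for no effect and ferristatin control at 100 nM for full effect.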 The conditions noted are these: recombinant caTPT1, FP RNA substrate dephosphorylation; at 5 µM; hits give high values.
As usually defined, the inhibition is the change of the read-out against control, counted positive when it falls. As to `Cc1cc(C)n(CCC(=O)N2CCN(S(=O)(=O)c3ccc(C)c(C)c3)CC2)n1`, the inhibition was -1.67%.

Consider `Cc1ccc(C)c2[nH]c(=O)c(CCNC(=O)c3cccs3)cc12`, for which the inhibition is -3.33%.

Turning to `CCOC(=O)C(C)N(c1ccccc1Cl)S(C)(=O)=O` (centres undefined), the inhibition was 0.94%.

On to `N#CC1=C(N)Oc2c(sc3ccccc23)C1c1ccco1` (centres undefined), for which the inhibition is 100% (active).

Consider `CCOC(=O)c1sc(/N=C/C2=C(O)CC(C)(C)CC2=O)c(C(=O)OCC)c1C`, for which the inhibition is -1.8%.

For `COc1ccc(/C=N/NC(=O)c2cc(-c3cccc(C)c3)nc3ccccc23)cc1O`, the inhibition is -4.75%.

`Cc1c(C(=O)N2CCCc3ccccc32)oc2ccccc12`: the inhibition was -2.42%.

Take `CCn1c(/C=C/c2ccc([N+](=O)[O-])o2)nc2ccccc2c1=O`: the inhibition was 25.2% (active).

For `O=C(O)C(c1ccccc1)N1C(=O)/C(=C\c2ccc(-c3cccc(Cl)c3)o2)SC1=S` (centres undefined), the inhibition was 134% (active).

On to `COc1ccccc1-c1sc2ccccc2c1-c1ccc(C(C)=O)cc1`, for which the inhibition is -1.61%.

For `COc1ccc(C(=O)CC(=O)c2ccc(C)cc2)c(O)c1`, the inhibition was -1.28%.

Turning to `CCOc1cc(NC(=O)c2ccccc2C(=O)O)c(OCC)cc1NC(=O)c1ccccc1F`, the inhibition is 2.36%.

Regarding `CN1CCCN(C(=O)C2CCCCC2)CC1`, the inhibition is 1.49%.

Regarding `CN1C(=O)/C(=C/c2ccco2)SC1=Nc1cccc(C(=O)O)c1`, the inhibition was -0.91%.

Take `CC(=O)c1cc(NC(=O)c2ccccc2)c(=O)oc1/C=C/N(C)C`: the inhibition is 110% (active).

For `COc1ccc(OC)c2[nH]c(=O)c(CCNC(=O)C(C)(C)C)cc12`, the inhibition was 1.81%.

Take `O=C(CC12CC3CC(CC(C3)C1)C2)Nc1ccc2c(c1)COC2=O`: the inhibition is -3.75%.

In the case of `O=C(Nc1ccc2c(c1)CCC2)c1ccc(Br)s1`, the inhibition was -6.11%.

On to `CCOc1ccc(N=Cc2c(O)n(-c3cccc(C)n3)c(=O)c3ccccc23)cc1`, for which the inhibition is 1.89%.

In the case of `O=C(c1cccc(Br)c1)N1CCN(C2=NS(=O)(=O)c3ccccc32)CC1`, the inhibition is 0.45%.

Turning to `Cc1cccc(COc2ccccc2/C=N/Nc2ccc([N+](=O)[O-])cc2)c1`, the inhibition is 92.1% (active).

With `Cc1ccc(Nc2nc(C)cc(C)c2C(N)=O)cc1`, the inhibition is -2.11%.

With `COc1cc(/C=C2\C(=N)N3N=C(CC(=O)N4CCOCC4)SC3=NC2=O)cc(OC)c1OC`, the inhibition is 1.57%.

In the case of `CCc1cccc(C)c1N(C(=O)Cn1c(CO)nc2ccccc21)C(C)COC` (centres undefined), the inhibition is -1.41%.

`CCn1cc(C(=O)NC2CCCCCC2)c(=O)c2cc(S(=O)(=O)N3CCCCC3)ccc21`: the inhibition is -2.73%.

As for `CCOC(=O)[C@H]1[C@H]2COc3ccc(Cl)cc3[C@@H]2N2C(=O)c3cc(C)ccc3NC(=O)[C@@]12C`, the inhibition is 2.94%.

On to `CCC(c1nnnn1Cc1ccco1)N(CCc1ccccc1)Cc1cc2ccc(OC)cc2[nH]c1=O` (centres undefined), for which the inhibition was -2.34%.

Take `Cc1ccc(N=Cc2c(O)cc(C)oc2=O)c(C)c1`: the inhibition was 9.41%.

Consider `CCOC(=O)N1CCN(C(=O)CSc2nc(=O)n3cccc(C)c3n2)CC1`, for which the inhibition is -1.52%.

As to `CN=c1scc(-c2cc(OC)ccc2OC)n1/N=C/c1c(C)[nH]c2ccccc12`, the inhibition is 62.6% (active).

As to `COc1ccc(NS(=O)(=O)c2ccc(C)c(C(=O)N(C)Cc3ccc(OC)cc3OC)c2)cc1`, the inhibition was -1.13%.

Consider `COc1cc(/C=C(\C#N)c2nc3ccccc3[nH]2)ccc1O`, for which the inhibition is 96.4% (active).

For the molecule `CCN(CC)c1ccc(/C=N/Nc2nc(C)cc(C)n2)c(O)c1`, the inhibition is 25.2% (active).

Regarding `Cc1ccc(NS(=O)(=O)c2ccc(N/N=C/c3ccccc3OCC(=O)O)c([N+](=O)[O-])c2)c(C)c1`, the inhibition was -2.41%.

On to `COc1ccc(C(=O)NC(C)c2nccs2)cc1OC1CCN(C(C)C)CC1` (centres undefined), for which the inhibition was 1.11%.

As to `CCOC(=O)c1cc2c(=O)[nH]c(C(Cl)(Cl)Cl)nc2o1`, the inhibition is 1.15%.

For `O=C(N/N=C/c1c[nH]c2ccccc12)c1ccccc1O`, the inhibition is -1.65%.

Turning to `OCC[C@H]1C[C@@H](O)[C@H](O)[C@@]2(OCCc3ccccc32)O1`, the inhibition was 0.6%.

As to `Cc1ccc(Sc2ccncc2S(N)(=O)=O)cc1`, the inhibition is 0.2%.

Turning to `Nc1c(C(=O)c2cccs2)sc2nsc(SCCN3CCCCC3)c12`, the inhibition is 68.2% (active).

As for `CC1=C(C(=O)OC2CCCCC2)C(c2ccccc2F)NC(=O)N1` (centres undefined), the inhibition was 1.28%.

Turning to `COc1ccc(-c2cc3nc(C)c(CCC(=O)NC(C)CCc4ccco4)c(C)n3n2)c(OC)c1` (centres undefined), the inhibition is 0.65%.

Take `Cc1ccc(-n2c(SCC(=O)NCCC3=CCCCC3)nc3n[nH]c(C)c3c2=N)cc1Cl`: the inhibition was 0.45%.

For the molecule `O=C(N/N=C/c1cccnc1)c1cc2ccccc2cc1O`, the inhibition was -1.97%.

For the molecule `CC[C@H]1CN2CCc3cc(OC)c(OC)cc3[C@@H]2C[C@@H]1C[C@H]1NCCc2cc(OC)c(OC)cc21`, the inhibition was 3.04%.

As to `CCOC(=O)/C=c1\s/c(=C\c2ccc(C#N)cc2)c(=O)n1CC(=O)Nc1cccc(C)c1C`, the inhibition was 1.41%.

Regarding `Cc1cccn2c(=O)c(/C=C3\SC(=S)N(CC(C)C)C3=O)c(NCCCOC(C)C)nc12`, the inhibition is 63.5% (active).

For `N#CC1=C(N)Oc2c(ccc3cccnc23)C1c1ccncc1` (centres undefined), the inhibition was 0.31%.

On to `O=C(NNc1c2ccccc2nc2ccccc12)c1cc2ccccc2cc1O`, for which the inhibition is 25.8% (active).

Regarding `Cc1ccc(Nc2nnc(SCC(=O)c3cc4ccccc4o3)s2)cc1C`, the inhibition was 9.66%.

As for `O=C1OC(/C=C/c2ccccc2)=NC/1=C/c1ccco1`, the inhibition is 1.61%.

With `N#C/C(C(=O)N1CCOCC1)=C1/SC(Cc2ccc(F)cc2)C(=O)N1c1ccccc1` (centres undefined), the inhibition was 19.8%.

As to `COc1ccc(CCNS(=O)(=O)c2cccc3cccnc23)cc1OC`, the inhibition was 1.77%.

In the case of `CC(=O)N1N=C(c2ccncc2)OC1(Cc1ccccc1)Cc1ccccc1`, the inhibition was -0.93%.

For `CC(=O)c1cnc(SCC(=O)O)nc1C`, the inhibition is -5.63%.

For `CCOC(=O)c1c(NC(=O)NC(C)(C)C)sc2c1CCN(C)C2`, the inhibition is 2.5%.

Consider `CCC(=C/c1sc2ccc3ccccc3c2[n+]1C)/C=C1\Sc2ccc3ccccc3c2N1C`, for which the inhibition was 92% (active).

For the molecule `O=S(=O)(c1cccc(-c2nnc(SC(F)F)n2-c2ccccc2)c1)N1CCCCC1`, the inhibition is -5.49%.

On to `CCOc1ccc(CNC(=O)C2CCCN(c3nnc(C)c4c(C)n(-c5ccccc5)nc34)C2)cc1` (centres undefined), for which the inhibition is 1.81%.
